# An excerpt weighted towards active compounds, which were near 9.6% of everything screened.
# USP30 inh: human USP30 deubiquitinase inhibition | Q70CQ3 | purified USP30, Ub-rhodamine cleavage fluorescence | inhibition, % at 25 µM | 5.3% of 47,000 active | AID 1645860
# USP17 block: blocks human USP17 ubiquitin-rhodamine cleavage | 6.5% of 47,000 active | A8MUK1 | purified USP17, Ub-rhodamine cleavage fluorescence, 3 h | inhibition, % at 50 µM
# * = called active by the depositor; i = inactive; . = no result given. Rule as the data show it: active = inhibition above about 30%; inactive = the rest.
SMILES,USP30 inh,USP17 block
CCOc1ccc(-n2c(C)c(C)c3c2ncn2nc(-c4ccccn4)nc32)cc1,10,3
O=C(NCc1ccncc1)c1ccc(-n2cccn2)c(C#Cc2cccnc2)c1,-7,43*
COc1cccc(C(CNC(=O)Nc2cccc(C)c2)N2CCOCC2)c1 (stereo not drawn),0,-5
CCOC(=O)c1ccc(OCC2c3cc(OC)c(OC)cc3CCN2C(=O)C(C)Oc2ccccc2)cc1 (stereo not drawn),-29,32*
COc1ccc(-c2cc(C(F)(F)F)nc(-n3ccc([N+](=O)[O-])n3)n2)cc1,0,-7
Cc1ccc(S(=O)(=O)N[C@H](CC(C)C)C(=O)N2CCC(C(=O)N[C@@H](Cc3c[nH]c4ccccc34)C(=O)O)CC2)cc1,-63,8
COc1c(C)c(OC(=O)c2c(C)c(C)c(OC(=O)c3c(C)c(C)c(O)c(C)c3O)c(C)c2OC)c(C)c(C)c1C(=O)O,54*,51*
COC(=O)c1ccc(C(=O)OC)c(NC(=O)c2nn(-c3ccccc3)c(=O)cc2OC)c1,14,37*
O=C(COc1ccccc1)Nc1ccc(-c2nc3cnccc3o2)c(O)c1,-16,0
O=c1[nH]c(=O)n(Cc2ccccc2)c2c1CN(Cc1cccnc1)CN2,9,8
CC(C)c1nc2sc3c(NCCCN4CCOCC4)ncnc3c2c2c1COC(C)(C)C2,-24,-16
CC1(c2cc3ccccc3o2)NC(=O)N(CC(=O)N2CCC(Cc3ccccc3)CC2)C1=O (stereo not drawn),-6,22
Cc1n[nH]c(C)c1CCc1nc2c3ccccc3nc(SCC(=O)c3ccc(F)cc3)n2n1,71*,53*
COc1ccc(NC(=O)CSc2cn[nH]n2)cc1,1,2
Cc1ccc(F)cc1S(=O)(=O)N1CCC2(CC1)CC2c1nc(-c2cccnc2)no1 (stereo not drawn),-9,-12
O=S1(=O)CCN(Cc2ccccc2)c2c(F)nc(N3CCCCC3)c(F)c21,-22,53*
O=C(CC(C(=O)c1ccccc1)c1cccs1)c1ccc(Cl)cc1 (stereo not drawn),-13,-24
O=C(NCc1ccccc1)c1ccc2c(=O)n(-c3ccccc3)c(=O)[nH]c2c1,21,66*
Cc1ccc(OCC(=O)Nc2ccc3c(c2)CN(C(=O)c2ccco2)CC3)cc1,43*,51*
COc1ccccc1CNc1nc(N2CCCC2)nc2c1cnn2C,-12,-13
COc1ccc2c(C)c(CC(=O)N[C@H](CSCc3ccccc3)C(=O)O)c(=O)oc2c1C,7,-7
COc1cc2c(cc1OC)CN(C(=O)C(NC(=O)c1ccccc1)C(C)C)CC2 (stereo not drawn),4,20
CC1=C(c2ccc(C)c(C)c2)S(=O)(=O)NC1=NCC(=O)NCCCc1ccccc1,30,51*
COc1ccc(Cn2c(SCc3ccc(C(=O)NCCc4ccccc4)cc3)nc3ccncc32)cc1,53*,32*
O=C(CN1C(=O)c2ccccc2NC1=CN1CCOCC1)NCc1ccco1,4,9
SMILES,USP30 inh,USP17 block
CC(=O)N1CC2(CCN(C(=O)Nc3ccccc3)CC2)C2(CCN(C)C2=O)C1 (stereo not drawn),22,3
Cc1ccc(S(=O)(=O)N2CCCN(C(=O)c3oc4ccccc4c3C)CC2)cc1,33*,22
CCCc1cc(C2CCCN2C(=O)Cc2c(F)cccc2Cl)no1 (stereo not drawn),9,6
CCn1cc2nc(SCC(=O)NC3CCCC3)n(Cc3ccccc3)c(=O)c2n1,1,1
COc1ccc(C(C)NC(=O)c2cnc(-c3ccccc3)nc2-c2ccncc2)cc1 (stereo not drawn),i,40*
COc1ccccc1NC(=O)COc1ccccc1-c1nnc(-c2ccccc2)o1,13,6
Cn1cccc1C(=O)N1CCC2(CC1)Nc1cccnc1NC2=NCc1ccccc1,-257,-53
O=C(/C=C/c1c(F)cccc1Cl)N1CCc2ccccc2C1,29,75*
Cc1cc2cc(CNc3ncnc4c3nnn4C)ccc2[nH]1,-104,49*
CCc1ccc2nc(N(CCCn3ccnc3)C(=O)c3cccs3)sc2c1,46*,.
Cc1ccc(-n2c(C)cn3c4c(=O)n(CCN5CCOCC5)c(=O)n(C)c4nc23)cc1,12,4
O=C(CN1C(=O)COc2ccc(Cl)cc21)Nc1cccc2ncccc12,-114,60*
Cc1ccc(-c2c(C(=O)Nc3ccc(S(N)(=O)=O)cc3)oc(=O)c3ccccc23)cc1,23,57*
O=C(NC1CC1)c1ccc2c(=O)n(-c3ccc(F)cc3)cnc2c1,-10,20
COc1ccc(-c2ccc3nnc(SCC(=O)NCC4CCCO4)n3n2)cc1 (stereo not drawn),22,.
Cc1ccc(C(=O)Nc2ccc3nccnc3c2)cc1,29,6
CCCCC(=O)Nc1c(-c2ccc3c(c2)OCO3)c(=O)c2ccccc2n1C,3,-5
COc1cccc(-c2nnc(-c3ccccc3NS(=O)(=O)c3ccc(Cl)cc3)o2)c1,-13,0
COC(=O)C1CCN(Cc2cc(=O)oc3cc(OC)ccc23)CC1,0,0
